The list is not random: actives were taken first. Their share in the collection is about 10%.
L major viab: inhibitors of Leishmania major promastigote growth. 200,000 tested, 9% active. inhibition, % at 10 µM. AID 1063. Leishmania major promastigotes, resazurin fluorescence viability; in the data active means inhibition above about 50%;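 further: promastigotes grown with compound for 44 hours at 28 °C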
ROMK primary: modulates human ROMK potassium channel activity. P48048. Tet-inducible ROMK, thallium flux fluorescence; actives lie on both sides. B-score at 10 µM. 130,000 tested, 2% active;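 active means signal ratio slope over the read window, or its plate-corrected B-score, at least 3 SD from the plate mean, either direction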;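 further: B-score of the F/F0 ratio slope over 7 to 12 s after thallium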
Target sequence (P48048 whole entry, looked up): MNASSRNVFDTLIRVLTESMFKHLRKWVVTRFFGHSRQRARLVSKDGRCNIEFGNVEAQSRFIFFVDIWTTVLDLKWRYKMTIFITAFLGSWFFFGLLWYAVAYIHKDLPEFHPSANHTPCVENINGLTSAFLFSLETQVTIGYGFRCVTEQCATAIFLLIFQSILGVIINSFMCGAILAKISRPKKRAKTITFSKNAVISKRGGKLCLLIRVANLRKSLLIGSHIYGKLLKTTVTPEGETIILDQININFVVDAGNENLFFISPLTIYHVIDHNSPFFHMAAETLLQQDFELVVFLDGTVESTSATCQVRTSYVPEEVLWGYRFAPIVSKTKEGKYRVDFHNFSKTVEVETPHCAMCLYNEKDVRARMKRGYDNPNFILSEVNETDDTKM
bCat KO growth: beta-catenin-lacking colon tumor cell growth suppression. HCT116 beta-catenin knockout viability, CellTiter-Glo, 60 h; active compounds read low. viability, % at 10 µM. 140,000 tested, 1.5% active. AID 818;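 active means viability at or under a set limit, the compound median less 4 SD, cut at about 6% in these data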;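 further: 0% = Hyamine 1622 control at 20 µM and 100% = untreated cell control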
p97 ATPase inh: blocks human p97 ATPase activity. recombinant p97 ATPase, Kinase-Glo ATP luminescence, 3 h. inhibition, % at 8 µM. AID 1481. P55072. 220,000 tested, 0.42% active; in the data active means inhibition above about 15%;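 further: 0% = DMSO vehicle and 100% = wells lacking enzyme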
Insulin prom inh: TRM-6 insulin promoter activity inhibition; 130,000 tested, 0.9% active; TRM-6 cells (human fetal islet line), insulin promoter-eGFP reporter, imaging; reporter expression induced with tamoxifen; AID 1273; inhibition, % at 2 µM;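 active means inhibition above the mean plus 3 SD, with well images judged a real hit on visual review, cut at about 60% in these data, passing the limit was not always enough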
HCT116 PTEN-null: PTEN-deleted cell growth suppression; HCT116 PTEN-null viability, CellTiter-Glo, 60 h; active compounds read low; viability, % at 10 µM; 140,000 tested, 1.2% active;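 active means viability at or below a set limit, 4 SD under the median of all tested compounds, cut at about 3.7% in these data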;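 further: PTEN knockout HCT116 line with beta catenin targeted HCT116 as companion control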
The depositor's hits bear a star; / = no result shown.

SMILES	L major viab	ROMK primary	bCat KO growth	p97 ATPase inh	Insulin prom inh	HCT116 PTEN-null
Cc1ccsc1/C=C/c1ccc2ccccc2n1	0.1	/	51.8	-2.5	38.7	49.5
Cc1cc(N)c(-n2cc3c(=O)n(C)c(=O)n(C)c3c2)cc1C	62.3*	-0.16	69.6	-1.4	64.3	73.0
C[C@H](NC(N)=O)C(=O)Nc1ccc2c(c1)OCO2	/	0.481	/	10.3	/	/
CSc1nnc(C)c(=O)n1COC(=O)c1ccc(S(=O)(=O)N2CCCC2)cc1	0.3	/	88.5	3.1	/	102.2
C#CCOCCOCCOCCNc1nc(N2CCN(C(=O)C(CCC(=O)O)n3cc(C(N)CC(C)C)nn3)CC2)nc(N2CCN(C(=O)C(Cc3cc4ccccc4[nH]3)n3cc(C(N)Cc4ccc(O)cc4)nn3)CC2)n1 (stereo unspecified)	-3.8	/	/	5.3	/	/
COc1ccc(-c2c(S(=O)(=O)c3ccccc3)cnn2-c2ccccc2)cc1	59.2*	-0.0846	88.2	-5.7	/	74.4
CCOC(=O)N1CCC(NC(=O)C2CCCN(Cc3nc(-c4cccc(Cl)c4)oc3C)C2)CC1 (stereo unspecified)	10.3	/	28.1	-7.2	/	25.8
Cc1cccc(Cn2c(O)c(N=NC(=S)Nc3ccccc3F)c3ccccc32)c1	96.7*	-0.355	/	2.2	/	/
Cc1cccc(NC(=O)c2ccc(CN3CCc4ccccc4C3)cc2)c1C	57.0*	/	/	-3.1	-11.8	/
OC(COc1ccccc1Cl)CN1CCN(CC(O)COc2ccccc2Cl)CC1 (stereo unspecified)	88.4*	/	43.0	1.1	/	43.0
Cc1ccc(C(C)C)c(OCc2ccc(C(=O)N/N=C/c3cccc(O)c3O)cc2)c1	100.1*	-0.00326	6.7	1.7	-21.1	8.8
O=C(CN1CCN(c2ccccc2O)CC1)Nc1cccnc1Cl	-6.9	-0.258	/	-2.7	/	/
CC(=O)c1cccc(NC(=O)c2nc(-c3ccccc3)oc2C)c1	-4.0	0.188	/	0.6	-56.8	/
NC(=O)/C(=N\OC(=O)c1ccco1)c1nc(-c2ccc(Br)cc2)cs1	-3.8	/	78.2	-4.0	23.5	85.7
O=C(Cn1sc2ccccc2c1=O)NC12CC3CC(CC(C3)C1)C2	100.4*	-2.01	0.7*	4.8	/	1.1*
CCn1c(-c2ccc(N)cc2)nc2ccccc21	17.8	/	94.4	-0.8	/	95.5
COc1ccc(C)cc1NC(=O)C(=O)NNC(=O)COc1ccc(Cl)cc1	-5.4	7.13*	/	6.6	0.0	/
COc1ccc(C(c2nnnn2CCc2ccccc2)N2CCN(C3CCCC3)CC2)cc1OC (stereo unspecified)	99.6*	/	88.7	-4.2	/	84.6
O=C1NC2=C(C(=O)OC2)C(c2ccc(OC(F)(F)F)cc2)N1 (stereo unspecified)	/	/	/	2.0	/	/
COc1ccc(/C=N/NC(=O)CN(CCc2ccccc2)S(=O)(=O)c2ccc(NC(C)=O)cc2)cc1OC	31.5	/	96.0	2.5	0.0	92.4
O=C(N/N=C/c1cc(Br)ccc1O)c1ccccc1Cl	98.2*	0.122	10.6	6.3	-21.4	7.3
O=C(CCCN1C(=O)c2cccc3cccc(c23)C1=O)N1CCc2ccccc2C1	-6.5	/	87.2	-4.4	5.7	105.5
Cc1ccc(S(=O)(=O)NC(C(=O)Oc2cc3oc(=O)cc(C)c3cc2Cl)C(C)C)cc1 (stereo unspecified)	2.1	0.68	91.6	3.8	25.0	104.0
O=[N+]([O-])c1ccn(-c2nc(-c3ccccc3)cc(C(F)(F)F)n2)n1	79.2*	0.319	/	3.8	33.3	/
COc1ccccc1NC(=O)Cn1nnc(-c2ccccc2NS(=O)(=O)c2ccccc2)n1	51.2*	-0.802	64.9	-3.3	39.3	66.2
SMILES	L major viab	ROMK primary	bCat KO growth	p97 ATPase inh	Insulin prom inh	HCT116 PTEN-null
COc1ccc(C[C@H]2CN3C(=NC[C@@H]3Cc3ccccc3)N2CCNC(=O)c2ccc(C)c(Br)c2)cc1	95.2*	/	/	5.4	/	/
COc1ccc([N+](=O)[O-])cc1NC(=S)NC(NC(=O)Cc1ccc(OC)c(OC)c1)C(Cl)(Cl)Cl (stereo unspecified)	-10.6	0.127	4.9*	0.6	/	4.0
OCC(O)/C=N/Nc1nc(N2CCCCC2)nc(N2CCCCC2)n1 (stereo unspecified)	-14.2	-0.102	/	0.4	-33.3	/
COc1ccc(N2CC(C(=O)NCCCN3CCOCC3)CC2=O)cc1 (stereo unspecified)	-2.2	/	100.4	-2.1	0.0	103.7
NS(=O)(=O)c1ccc(CCNC(=O)c2ccccc2[N+](=O)[O-])cc1	-3.7	/	93.5	-4.8	-35.4	85.1
O=c1c(-c2ccccc2)c(O)nc(SCCN2CCOCC2)n1-c1ccccc1	-2.3	0.141	98.4	0.0	0.0	103.0
CN(C)Cc1cnc2ccc(Cl)cn12	0.4	/	92.8	1.0	32.4	90.2
COc1cc(C(c2nnnn2C2CCCC2)N2CCN(C)CC2)cc(OC)c1OC (stereo unspecified)	8.6	-0.22	82.4	-2.5	/	87.1
COc1ccc(N(CC(=O)Nc2cc([N+](=O)[O-])ccc2C)S(C)(=O)=O)cc1OC	/	/	/	4.9	/	/
COc1ccc(COc2cc(-c3cccc(OC)c3)nc3ccc(NC(=O)c4cccnc4)cc23)cc1	99.9*	0.334	33.9	-0.8	15.0	32.8
COc1ccc(COc2cc(-c3cccc(OC)c3)nc3ccc(NC(=O)c4ccc(Cl)cc4)cc23)cc1	6.7	1.55	27.4	7.8	20.0	30.7
O=C1NC(c2ccccc2)=C(c2nc3ccccc3s2)C(c2ccc(O)cc2)N1 (stereo unspecified)	80.8*	0.215	48.6	6.2	11.4	40.4
CCOC(=O)N1CCC(N2CCCC(C(=O)c3cc(C)c(OC)c(C)c3)C2)CC1 (stereo unspecified)	92.8*	-0.65	/	-1.1	44.4	/
Cc1cc(-c2nnc3n2N=C(c2ccc(-c4ccccc4)cc2)CS3)n[nH]1	65.9*	0.484	19.4	5.5	/	3.1*
COc1cc(OC)c(NS(=O)(=O)c2cc(C(=O)OC(C)C(=O)NC3CC3)c(Cl)cc2Cl)cc1Cl (stereo unspecified)	77.9*	/	82.9	-1.6	-23.1	96.7
O=C(C[n+]1ccc(/C=C/c2ccccc2)cc1)c1ccc2c(c1)OCCO2	/	/	/	8.2	/	/
CC(C)COCc1ccc(O)c2ncccc12	100.3*	-1.17	/	2.9	/	/
Cc1[nH]c2ccc(F)cc2c1CCN(Cc1cccnc1)C(=S)Nc1ccccc1	100.4*	-0.084	/	1.1	-63.6	/
CC(Sc1ccsc1[N+](=O)[O-])C(=O)NCCc1ccc(Cl)cc1 (stereo unspecified)	4.1	-0.0399	75.5	-1.9	-59.4	76.7
O=C(Cn1nc(-c2ccccc2)ccc1=O)NCC1COCCO1 (stereo unspecified)	-1.6	/	89.2	6.6	100.0*	93.8
CCOC(=O)c1c(C)n(C)c2ccc(OC)c(NC(=O)CN3CCN(C(=O)c4ccco4)CC3)c12	0.0	/	92.8	-2.1	31.2	106.2
C=CCNC(=O)C1CC1(c1ccccc1)c1ccccc1 (stereo unspecified)	-1.5	-0.159	88.3	-1.3	25.0	94.5
O=C1NC(=S)N(c2cccc(Cl)c2)C12CCCCC2	52.2*	0.00847	95.7	-4.9	-26.3	98.4
CCOC(=O)Cc1csc(NS(=O)(=O)c2ccc(OC)cc2)n1	-7.5	0.708	/	4.8	/	/
O=C(Nc1nccs1)C1CC(=O)N(Cc2ccco2)C1 (stereo unspecified)	-3.2	-0.782	/	2.9	-16.7	/
Oc1ccc(Cl)cc1-c1cc(-c2ccco2)[nH]n1	90.3*	/	31.7	9.8	27.9	46.3
O=C(OCCN1CCN(c2ncc(C(F)(F)F)cc2Cl)CC1)c1ccc(F)cc1	-4.6	/	95.2	-1.5	-25.0	94.5

Bioassay records as filed in PubChem BioAssay.
